# Assay outcomes (PubChem)
# eIF4H FP inh: inhibitors of RNA binding by human eIF4H; 290,000 tested, 0.94% active; eIF4H fluorescence polarization binding assay; Q15056; inhibition, % at 35 µM;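 further: calls also rest on retests at 20 µM and on dose response follow-up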
# CendR NRP1 mod: modulators of CendR peptide binding to human neuropilin-1. inhibition, % at 25 µM. AID 602438. 360,000 tested, 0.85% active. FAM-RPARPAR peptide binding to NRP-1, fluorescence polarization;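 active means inhibition or corrected inhibition above about 18%, plus a signal ratio from 0.5 to 1.5, limit read from the data, passing the limit was not always enough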
# Target sequence (O14786 whole entry, looked up): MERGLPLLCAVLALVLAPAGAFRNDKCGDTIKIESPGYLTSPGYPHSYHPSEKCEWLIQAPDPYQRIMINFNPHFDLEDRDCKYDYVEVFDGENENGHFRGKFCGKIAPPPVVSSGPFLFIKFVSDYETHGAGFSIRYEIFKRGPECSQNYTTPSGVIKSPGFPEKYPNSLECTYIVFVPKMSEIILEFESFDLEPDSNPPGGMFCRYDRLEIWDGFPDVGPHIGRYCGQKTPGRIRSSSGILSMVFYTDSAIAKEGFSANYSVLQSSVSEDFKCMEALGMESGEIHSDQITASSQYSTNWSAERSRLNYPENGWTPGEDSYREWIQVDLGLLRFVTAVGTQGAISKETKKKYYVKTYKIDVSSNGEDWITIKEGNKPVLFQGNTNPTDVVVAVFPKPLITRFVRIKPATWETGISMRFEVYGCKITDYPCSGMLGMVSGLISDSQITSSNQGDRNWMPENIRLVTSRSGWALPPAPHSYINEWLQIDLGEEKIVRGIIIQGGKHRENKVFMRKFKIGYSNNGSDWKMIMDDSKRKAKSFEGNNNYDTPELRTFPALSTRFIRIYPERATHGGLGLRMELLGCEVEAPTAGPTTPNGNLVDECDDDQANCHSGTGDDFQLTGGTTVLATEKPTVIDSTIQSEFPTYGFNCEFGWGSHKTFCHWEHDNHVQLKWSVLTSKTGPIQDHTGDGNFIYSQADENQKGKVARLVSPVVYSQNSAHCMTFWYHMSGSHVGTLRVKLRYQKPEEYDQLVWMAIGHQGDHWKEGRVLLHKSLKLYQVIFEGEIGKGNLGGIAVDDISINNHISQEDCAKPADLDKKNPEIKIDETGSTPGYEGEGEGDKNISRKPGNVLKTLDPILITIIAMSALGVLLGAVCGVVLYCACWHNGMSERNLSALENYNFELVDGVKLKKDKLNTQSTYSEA
# PABP polyA inh: blocks human PABP binding to poly(A) RNA | P11940 | fluorescence polarization | inhibition, % at 35 µM | 290,000 tested, 1% active;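 further: calls also rest on retests at 20 µM and on dose response follow-up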
# MLLE-PAM2 inh: inhibitors of microRNA-mediated deadenylation, human PABP1 MLLE binding. P11940. GST-MLLE / FITC-PAM2 fluorescence polarization. inhibition, % at 20 µM. 360,000 tested, 0.36% active; in the data active means inhibition above about 35%, passing the limit was not always enough;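 further: plate controls were DMSO wells with GST-MLLE for no effect and wells lacking GST-MLLE protein for full effect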
# Active calls of the source: *; i = inactive; ? = inconclusive; . = no result given; + = active, no number. Hits are enriched below; roughly 2.1% of the tested compounds scored in any of these assays. Unless noted, how the calls were made is not given here.
SMILES,eIF4H FP inh,CendR NRP1 mod,PABP polyA inh,MLLE-PAM2 inh
Cc1ccccc1/C=C/C1=NCCN1,.,2,.,1
Cc1csc(SCC(=O)c2cc(C)n(Cc3cccs3)c2C)n1,6,-5,-6,24
CC(=O)N1CCc2[nH]c3ccccc3c2C1,-7,-4,-6,-15
Cc1c(C(=O)N2CCCC2)c(S(=O)(=O)N2CCN(c3ccccc3F)CC2)c(C)n1C,3,6,1,12
Cc1noc(C)c1C(=O)Nc1ccc(F)cc1,-3,41*,-3,4
Cc1cc(SCC(=O)c2cc(C)n(C)c2C)nc2ccccc12,4,42*,-4,6
COC(=O)c1ccc2nc(-c3ccc(F)cc3)c(Cc3ccccc3C(F)(F)F)n2c1,.,-1,.,.
Cc1c(-n2c(O)c(C3=c4ccccc4=NC3=O)sc2=O)c(=O)n(-c2ccccc2)n1C,-8,-1,2,47*
COC(=O)c1ccccc1NC(=O)COC(=O)/C=C/c1ccco1,53*,0,4,-20
Cc1cccc(/C=C/c2nc3ccccc3c(=O)n2Cc2ccccc2)c1,76*,-8,20*,-3
Cc1cccc2nc(-c3ccccc3)nc(N3CCC(O)(c4ccc(Cl)cc4)CC3)c12,-3,31*,0,12
O=c1[nH]c(=S)c2[nH]c(=S)n(-c3ccccc3)c2[nH]1,.,-19,.,-2
O=C(CCc1ccccc1)NCc1ccc2c(c1)OCO2,3,16,6,-6
CCC(c1nnnn1Cc1ccc(F)cc1)N(CCCO)Cc1cc2cc3c(cc2[nH]c1=O)OCO3 (stereo unspecified),10,7,7,45*
Cc1ccccc1CSCC(=O)NC(=O)NCc1ccco1,55*,-10,45*,12
COc1ccccc1-n1cc2c([N+](=O)[O-])cc([N+](=O)[O-])cc2n1,-8,-4,7,-14
Cn1cccc1/C=C1\CCC/C(=C\c2cccn2C)C1=O,52*,122,61*,i
COc1ccc(-c2nnc(SCC(=O)c3cc(C)n(Cc4cccs4)c3C)o2)cc1,12,4,19,-57
O=C1CSCc2nc3ccccc3n21,.,1,.,18
COc1ccc2c(c1)[nH]c1c(=O)n(CCCN3CCOCC3)cnc12,-14,-6,-2,-6
O=C(CCc1cn2ccccc2n1)NC1CCCc2c1cnn2-c1ccccc1F (stereo unspecified),.,-12,.,-5
COc1ccc(C(=O)NC2CC2)cc1OC1CCN(Cc2ccccc2)CC1,-4,22*,0,7
Cc1ccc(S(=O)(=O)N(C)c2ccc(OCC(=O)Nc3nc4ccccc4s3)cc2)cc1,-2,25*,1,5
COCCOc1ccc(C(F)(F)F)cc1NC(=O)COC(=O)C12CC3CC(CC(O)(C3)C1)C2,-17,7,7,-7
COCCNC(=O)COc1ccc(C)cc1C(=O)c1cc(C#N)c(=O)n(C2CC2)c1,+,15,54*,-13
SMILES,eIF4H FP inh,CendR NRP1 mod,PABP polyA inh,MLLE-PAM2 inh
CC(C)Oc1ccc(OCCSc2nc3ccccc3n2CC(=O)O)cc1,.,-7,.,-85
COc1ccccc1-c1nn2c(-c3ccco3)nnc2s1,59*,-18,18,3
COc1ccc2oc(=O)c(C(=O)NCc3ccccc3)cc2c1,-3,11,-10,0
Nc1ncnc2c1c(-c1ccc(Oc3ccccc3)cc1)cn2C1CCCC1,.,1,.,2
CC(=O)Nc1ccc(SCC(=O)NC(=O)c2ccccc2Br)cc1,.,0,.,44*
C[C@@H]1OC(C2CCCCC2)N(C)[C@H]2C[C@H]3c4[nH]c5ccccc5c4CCN3C[C@@H]12 (stereo partly specified),.,-5,.,-6
CCCCn1nnnc1NCc1cccc(OC)c1OC,2,23*,2,4
COc1ccc(NC(=O)C(c2ccc(C)cc2)N(C)C(=O)Cc2cccs2)cc1 (stereo unspecified),63*,8,5.4*,1
CCOC(=O)N1CCN(c2nc3ccccc3nc2C(C#N)C(=O)NCCc2ccccc2)CC1 (stereo unspecified),46,85,53*,-6
CC(=O)NC(Cc1ccc(F)c(F)c1)C(=O)NC1CCN(C(=O)c2ccc(Cl)cc2)CC1 (stereo unspecified),3,0,1,-14
NC(Cc1ccc(Cl)cc1)c1csc(Nc2ccc(-c3ccccc3)nn2)n1 (stereo unspecified),.,-6,.,4
COc1cc(C(=O)NCCc2c[nH]c3ccccc23)ccc1OCc1c(C)noc1C,+,0,59,-11
Cc1nc(SCC(=O)Nc2nnc(C(C)C)s2)n[nH]1,-6,3,-7,-4
Cc1nc(-c2ccccc2)sc1C(=O)CSc1ccccc1,-9,28*,10,26
C=CCn1c(SCC(=O)c2cc(C)n(C(C)COC)c2C)nc2sc(C)c(C)c2c1=O (stereo unspecified),-13,-3,4,40*
CCCCC1=CC2=CC(=O)C(C)(OC(=O)CC)C(=O)C2=CN1c1ccc(OC)cc1 (stereo unspecified),46,24*,41,-7
Cc1ccc(CNC(=O)CCS(=O)(=O)c2ccc(Br)cc2)cc1,88,-8,11,-10
O=C1CC(/C=C/c2ccccn2)=Nc2ccccc2N1,46,-15,1,-22
COc1ccc(OC)c(NC(=O)C2(C)CCN2Cc2ccccc2Cl)c1 (stereo unspecified),.,-1,.,5
COc1cc(/C=C/C(=O)Nc2ccc(C)cc2)cc(OC)c1OC,2,8,11,6
Cc1ccc(C(=O)/C=C/C(=O)O)cc1,-1,-8,0,44*
CC(C)C(NC=C1C(=O)OC(C)(C)OC1=O)C(=O)O (stereo unspecified),-13,-3,4,-4
Cc1cc2cc(CNS(=O)(=O)c3ccc4ccccc4c3)ccc2n1C,29,0,14,43*
COc1cc(C(=O)NC(=S)Nc2ccc(NC(=O)c3ccco3)cc2)cc(OC)c1OC,6,-8,0,36*
CC(C)CN(C(=O)COC(=O)c1cc2c(s1)CCC2)C1CCS(=O)(=O)C1 (stereo unspecified),86*,3,22*,1
C=CC#CC[N+]1(CC#Cc2ccccc2)CCOCC1,9,21*,22,-145
Cc1c(NC(=O)COC(=O)C2(c3ccc(F)cc3)CCCC2)c(=O)n(-c2ccccc2)n1C,-8,22*,1,15
